# Screening results: PubChem, The Scripps Research Institute Molecular Screening Center
# In the library only some 3% were active in any assay of this set; here they are far more common.
# PAFAH1B3 inh – inhibitors of human PAFAH1B3; Q15102; recombinant PAFAH1B3, FP-rhodamine probe, fluorescence polarization; inhibition, % at 3.39 µM; 340,000 compounds, 0.28% hits;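 active means inhibition above the screen-wide average of all tested compounds plus 3 SD, cut at about 25% in these data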;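 further: 0% = enzyme with DMSO only and 100% = wells lacking PAFAH1B3 protein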
# Target sequence (Q15102 whole entry, looked up): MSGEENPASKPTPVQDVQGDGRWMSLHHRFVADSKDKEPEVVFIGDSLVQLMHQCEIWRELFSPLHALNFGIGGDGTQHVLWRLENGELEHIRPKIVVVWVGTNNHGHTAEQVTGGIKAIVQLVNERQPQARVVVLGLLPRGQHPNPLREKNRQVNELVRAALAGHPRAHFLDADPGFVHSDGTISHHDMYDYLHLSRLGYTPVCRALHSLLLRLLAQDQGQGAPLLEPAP
# CTSL1 counter – blocks F. hepatica cathepsin L1 in PFM18AAP counter-screen | recombinant F. hepatica cathepsin L1, Z-Leu-Arg-MCA fluorescence | AID 1906 | 300,000 compounds, 0.49% hits | inhibition, % at 5.96 µM;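 active means inhibition above the mean of all tested compounds plus 3 SD, set per screening campaign, cut at about 17% in these data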;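 further: 0% = plate median of test compound wells and 100% = 1 µM Z-Phe-Ala-diazomethylketone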
# pPAFAH FP inh – pPAFAH (human) enzyme inhibition; Q13093; recombinant pPAFAH, FP-rhodamine probe fluorescence polarization; inhibition, % at 3.39 µM; 330,000 compounds, 1.5% hits;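 active means inhibition above the mean inhibition across the screen plus 3 SD, cut at about 25% in these data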;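 further: inhibitors block binding of the rhodamine activity-based probe so polarization drops; 0% = enzyme with DMSO and 100% = wells lacking pPAFAH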
# PAFAH1B2 inh – PAFAH1B2 (human) inhibition. P68402. recombinant PAFAH1B2, FP-rhodamine activity probe, fluorescence polarization. inhibition, % at 3.39 µM. 340,000 compounds, 1.2% hits;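 active means inhibition above the mean of all tested compounds plus 3 SD, cut at about 24% in these data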;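 further: 0% = enzyme with DMSO and 100% = wells lacking PAFAH1B2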
# Target sequence (P68402 whole entry, looked up): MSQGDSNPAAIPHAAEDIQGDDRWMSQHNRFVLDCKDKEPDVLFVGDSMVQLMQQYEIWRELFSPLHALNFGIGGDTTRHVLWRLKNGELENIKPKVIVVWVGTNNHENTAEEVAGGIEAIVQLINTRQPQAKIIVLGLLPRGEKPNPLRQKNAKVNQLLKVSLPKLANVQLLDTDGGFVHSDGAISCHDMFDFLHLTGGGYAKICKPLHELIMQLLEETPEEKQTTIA
# PP5 primary – PP5 (human) phosphatase inhibition; P53041; 320,000 compounds, 0.18% hits; inhibition, % at 6.7 µM; purified PP5c, OMFP substrate fluorescence;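 active means inhibition above the campaign's mean inhibition across all tested compounds plus 3 SD, cut at about 9.5% in these data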;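 further: 0% = DMSO only and 100% = 100 µM cantharidin control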
# PAFAH2 inh – inhibitors of human PAFAH2; recombinant PAFAH2, FP-rhodamine activity probe, fluorescence polarization; Q99487; inhibition, % at 3.39 µM; 340,000 compounds, 0.99% hits;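 active means inhibition above the mean over all tested compounds plus 3 SD, cut at about 30% in these data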;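 further: inhibitors block probe labeling of enzyme so polarization drops; 0% = enzyme with DMSO and 100% = wells lacking PAFAH2 protein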
# PAFAH2 confirm – PAFAH2 (human) inhibition, confirmed; shares compounds with PAFAH2 inh; recombinant PAFAH2, FP-rhodamine activity probe, fluorescence polarization; inhibition, % at 3.39 µM; 2,300 compounds, 65% hits;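 active means mean inhibition over three repeats above a set limit taken from the earlier primary screen, cut at about 30% in these data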;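 further: inhibitor blocks binding of rhodamine activity probe so polarization falls; 0% = enzyme with DMSO and 100% = wells lacking PAFAH2 protein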
# * marks the source's active call; other numbers are inactive results; . = no result given.
SMILES,PAFAH1B3 inh,CTSL1 counter,pPAFAH FP inh,PAFAH1B2 inh,PP5 primary,PAFAH2 inh,PAFAH2 confirm
Nc1ncccc1C(=O)OCC(=O)NC1CCCCCC1,9,.,6,5,1,42*,25
COc1ccc(/C=C/C(=O)OCC(=O)Nc2cccc(C(C)=O)c2)cc1,1,-3,-1,0,1,90*,81*
CCC(CC)C(=O)OCC(=O)Nc1cccc([N+](=O)[O-])c1,5,-25,3,-1,0,36*,27
Cc1sc2ncnc(SCC(=O)N3CCCC3=O)c2c1C,7,-3,0,9,2,81*,83*
COc1ccc(CNC(=O)C2(CC3CC(c4ccccc4)=NO3)CCN(C(=O)Cc3ccc(F)cc3)CC2)cc1 (configuration not stated),-12,-2,-3,6,-4,4,.
O=C(CCSc1ccc(F)cc1)NNC(=O)c1ccccc1Cl,-2,.,2,18,-4,11,.
CCN(CC)c1ccc(S(=O)(=O)N2CCOCC2)cc1NC(=O)COC(=O)C1=COCCO1,5,.,.,1,.,14,.
CC(=O)Nc1ccc(C(=O)OCC(=O)NCCC2=CCCCC2)cc1,6,.,.,-2,.,66*,61*
Cn1cc(S(=O)(=O)N2CCCC2)cc1C(=O)NCCc1ccccc1,11,0,3,1,-1,7,.
CC1CCc2sc(C(=O)OCC(=O)NCc3ccccc3)cc2C1 (configuration not stated),8,-1,9,3,1,38*,40*
Cc1noc(C)c1S(=O)(=O)N1CCCC(C(=O)NCCc2ccccc2)C1 (configuration not stated),3,-2,-1,4,-2,4,.
NC(=O)c1ccsc1NC(=O)COC(=O)c1ccc([N+](=O)[O-])o1,6,.,5,-1,0,-1,.
O=C(COC(=O)c1ccco1)NC1CCCc2ccccc21 (configuration not stated),10,.,-2,1,.,39*,15
CCN(CC)S(=O)(=O)c1ccc(C)c(NC(=O)COC(=O)C=C(C)C)c1,2,-14,7,2,3,33*,48*
COc1cc([N+](=O)[O-])ccc1NC(=O)CC(C)C,1,0,0,0,0,-3,.
O=C(Nc1ccccc1)OCCc1ccccn1,7,.,.,-1,.,-2,.
Cc1nn(-c2ccccc2)c(C)c1C(=O)OCC(=O)Nc1ccc2c(c1)OCO2,7,0,6,-1,3,35*,30*
O=C(CC1C(=O)NCCN1C(=O)Nc1ccccc1)Nc1cc(Cl)cc(Cl)c1 (configuration not stated),-4,1,7,3,2,-2,.
C=CCOC(=O)c1cc(-c2ccc(/C=C3\C(=O)NC(=O)C(C#N)=C3C)o2)ccc1Cl,11,.,.,12,.,42*,19
Cc1ccc(C(=O)CN(C(=O)c2ccc(Cl)c(Cl)c2)N2C(=O)C3CCCCC3C2=O)cc1 (configuration not stated),8,-1,3,7,0,35*,35*
Cc1ccccc1N1CCN(c2ccccc2NC(=O)/C=C\C(=O)O)CC1,-1,.,.,-1,.,-3,.
O=C(NCc1cc([N+](=O)[O-])ccc1O)c1cccnc1Sc1ccccc1Cl,4,3,3,0,2,39*,32*
O=C1/C(=C\c2cc([N+](=O)[O-])ccc2O)SC(=S)N1Cc1ccc(Cl)cc1,-124,0,-16,-212,-1,-91,.
CCS(=O)(=O)c1ccc(O)c(NC(=O)Nc2ccccc2)c1,-5,5,13,3,2,45*,29
CC(OC(=O)c1ccc(F)c(S(=O)(=O)N2CCOCC2)c1)C(=O)NC1CCCC1 (configuration not stated),5,.,.,1,.,4,.
SMILES,PAFAH1B3 inh,CTSL1 counter,pPAFAH FP inh,PAFAH1B2 inh,PP5 primary,PAFAH2 inh,PAFAH2 confirm
Cc1ccc(NC(=O)COC(=O)/C=C/c2c(C)nn(-c3ccc(F)cc3)c2Cl)cc1F,2,-1,3,1,1,72*,57*
O=C(COC(=O)c1cccc(F)c1)Nc1ccc2c(c1)OCCO2,3,.,9,2,2,31*,27
CCCc1cc(=O)n2[nH]c(Cc3ccccc3)nc2n1,12,-1,8,11,0,31*,16
O=C1CC(=O)Nc2cc(S(=O)(=O)N3CCOc4ccc(Cl)cc43)ccc2N1,-2,-11,-2,2,-1,45*,40*
O=c1oc(-c2cccc(S(=O)(=O)N3CCOCC3)c2)nc2ccccc12,-1,2,0,-1,0,61*,55*
COc1ccccc1N(Cc1ccccc1)S(=O)(=O)c1cccc(C(=O)N2CCCCC2)c1,5,.,1,5,.,3,.
COc1ccc(S(=O)(=O)Nc2ccccc2)cc1,7,3,18,6,3,13,.
COc1ccc(NC(=O)COC(=O)C23CC4CC(CC(Cl)(C4)C2)C3)c(OC)c1,4,12,-3,14,1,1,.
Cc1cccc(C)c1-n1c(C)cc(/C=N/NC(=O)CSc2ncccn2)c1C,1,-4,12,3,2,38*,24
O=C(COC(=O)c1cc(Br)ccc1O)NC1CCCCCC1,13,-1,6,1,-2,25,.
COc1cc(Cl)c(NS(=O)(=O)c2ccc(-c3ccc(=O)[nH]n3)o2)c(OC)c1,-2,-1,5,0,-2,32*,1
Oc1oc(-c2ccccc2)nc1C=NCc1ccccc1,11,6,18,4,2,45*,37*
O=C(COC(=O)c1ccc(F)cc1F)Nc1ccc(Cl)cn1,6,.,14,3,1,39*,31*
O=C(COC(=O)c1cccs1)Nc1cccc(S(=O)(=O)NC2=NCCCCC2)c1,8,-4,4,5,1,48*,36*
COc1ccccc1NC(=O)COC(=O)C12CC3CC(CC(Cl)(C3)C1)C2,4,5,-4,24,3,1,.
CCC(C)c1ccccc1NC(=O)COC(=O)c1ccc(C)c(NC(=O)c2ccco2)c1 (configuration not stated),4,-1,1,-1,2,78*,74*
Cc1nc(C)c(C(=O)OCC(=O)NCc2ccccc2Cl)s1,5,.,12,3,.,70*,63*
